The source of these data is PubChem BioAssay (NCI).

This is part of a sample that, as a whole, favours compounds with a hit. Of some 83,000 tested, about 20% had one in any assay.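 Growth was measured after 48 h exposure to one concentration of compound in 96-well plates. Values under 10 count as active.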 Unmarked numbers belong to inactive results. Calls of active or inactive are those of the source.

Holding throughout (experiment): NCI-60 one-dose screen, 48 h (100 = growth as untreated, 0 = no growth, -100 = all killed)
Settings in all cases: 10 µM unless noted

Test [1] relates to NCI-H23 lung.
The test system of test [2] is NCI-H226 lung.
Test [3] concerns NCI-H322M lung.
For test [4], the system named is HOP-62 NSCLC.
Test [5] deals with NCI-H460 lung.
Test [6] has as its system HOP-92 NSCLC.
In test [7] the test system is NCI-H522 lung.
For test [8], the system named is A549/ATCC NSCLC.
In test [9] the test system is 786-0 renal.
For test [10], the system named is COLO 205 colon.
The test system of test [11] is DU-145 prostate.
The test system of test [12] is K-562 leukemia.
Test [13] concerns MALME-3M melanoma.
The subject of test [14] is MDA-MB-231 breast.
The test system of test [15] is RXF 393 renal.
For test [16], the system named is SF-268 CNS.
For test [17], the system named is SF-295 CNS.
Test [18] relates to SF-539 CNS.
The subject of test [19] is UACC-257 melanoma.
Test [20] relates to M14 melanoma.

As to `CN(C)Cc1cc(C(C)(C)C)cc(Br)c1O`, the growth in test [1] is 107%; in [2], 101%; in [3], 118%; in test [4], 110%; in [5], 86.5%; in [6], 87.5%. For the same molecule, the growth was 103% in test [7]; 109% in [8]; 101% in [9]; 102% in test [10]; 109% in test [11]; 106% in test [12]. The growth in [13] is 122%; in [14], 113%; in [15], 93.9%; in test [16], 104%; in [17], 97.3%; in test [18], 88.6%. For the same molecule, the growth was 119% in test [19] and 101% in test [20].
As for `COC1C(O)CC(OC2CC(OC3CC(O[C@@H]4C(=O)c5c(cc6cc(OC7CC(OC8CC(O)C(O)C(C)O8)C(O)C(C)O7)c(C)c(O)c6c5O)CC4[C@H](OC)[C@@H](O)C(C)=O)OC(C)C3O)OC(C)C2O)OC1C` (stereo not given in full), the growth in test [1] was -12.1% (active); in test [2], -16.6% (active); in test [3] it was 4.31% (active); in [4] it was -3.94% (active); in test [5], 7.99% (active); in test [6], 5.01% (active). The growth in [7] was -26.4% (active); in test [8], 3.44% (active); in [9], 8.03% (active); in test [10], -21.3% (active); in test [11], 15.8%; in test [12] it was 9.22% (active). Further, the growth in test [13] was -11.6% (active); in [14], 36.2%; in [15], -57.5% (active); in [16], 21.5%; in test [17] it was 8.38% (active); in test [18], -6.81% (active). The growth in [19] was -14.7% (active); in [20] it was -21.2% (active).
As to `COc1ccc(/C=N/NC(=O)Cn2c(-c3ccc(S(C)(=O)=O)cc3)nc3ccccc32)cc1`, the growth in test [1] is 95.5%; in test [2], 99.6%; in test [3], 91.3%; in test [4] it was 107%; in [5], 102%; in test [6], 94.1%. In addition, the growth is 92.9% in test [7]; 113% in test [8]; 99.3% in test [9]; 111% in [10]; 111% in [11]; 98.9% in test [12]. Moreover, the growth was 89% in test [13]; 95.8% in test [14]; 104% in test [15]; 102% in test [16]; 93.1% in test [17]; 96.4% in [18]. In addition, the growth is 112% in test [19] and 92.1% in [20].
Consider `COc1ccc(C(c2cc(OC)c(OC)c(OC)c2)N2CCCCC2)cc1` (stereo not given), for which the growth in test [1] is 59.3%; in test [2] it was 55.5%; in test [3] it was 47.9%; in [4], 29.8%; in [5] it was 19.4%; in [6] it was 44.1%. Moreover, the growth was 19.9% in test [7]; 49.1% in [8]; 38.8% in test [9]; 16.1% in [10]; 64.2% in test [11]; 18% in [12]. Besides, the growth in [13] was 55.3%; in [14], 53.1%; in [15], 26%; in test [16], 47.2%; in [17], 18.7%; in [18], 27.7%. For the same molecule, the growth in test [19] is 54.9%; in test [20], 23.3%.
In the case of `COc1ccc(/C=C/C(c2cc(OC)c(OC)c(OC)c2)n2cncn2)cc1O` (stereo not given), the growth is 41.5% in test [1]; 62.2% in test [2]; 54.7% in [3]; 22.5% in test [4]; 13.3% in [5]; 48% in [6]. Also, the growth is 13% in test [7]; 40.1% in [8]; 23.3% in test [9]; 60.6% in test [10]; 21% in [11]; 8.05% (active) in test [12]. The growth in test [13] is 54.4%; in [14], 45.5%; in test [15], -16.9% (active); in test [16], 54.1%; in [17], 1.43% (active); in test [18], -4.58% (active). In addition, the growth was 55.6% in test [19] and -12.3% (active) in test [20].
Take `CN(C)c1ccc(/C=N\NC(=O)c2ccc3nc(-c4ccc(Cl)cc4)[nH]c3c2)cc1`: the growth in [1] was 61.4%; in test [2], 93.1%; in test [3], 77.6%; in [4], 60.5%; in test [5], 36.2%; in test [6] it was 84.6%. The growth in test [7] was 96.1%; in test [8], 17.8%; in [9] it was 12.2%; in [10], 41.3%; in [11] it was 85.4%; in test [12], 38.8%. The growth was 11.8% in test [13]; 63.9% in test [14]; 77.4% in test [15]; 78.2% in test [16]; 31.3% in test [17]; 88% in test [18]. Moreover, the growth is 100% in [19] and 60.3% in [20].
